# RORg inh – qHTS for inhibitors of ROR gamma transcriptional activity. 310,000 tested, 5.4% active. Potency, µM (series often up to 53.6 µM), inactives show top-dose activity change, negative = inhibition, most hits filed as inhibitors. Drosophila S2 Gal4-RORgamma UAS-luciferase reporter, 20 h; note: potency is the fitted concentration of half-maximal effect; % is set by controls: 0 for no effect and ±100 for the full control effect; nearly all actives have a fitted effect of over 60% in size
# Target sequence (P51450 whole entry, looked up, the tested form may be a part): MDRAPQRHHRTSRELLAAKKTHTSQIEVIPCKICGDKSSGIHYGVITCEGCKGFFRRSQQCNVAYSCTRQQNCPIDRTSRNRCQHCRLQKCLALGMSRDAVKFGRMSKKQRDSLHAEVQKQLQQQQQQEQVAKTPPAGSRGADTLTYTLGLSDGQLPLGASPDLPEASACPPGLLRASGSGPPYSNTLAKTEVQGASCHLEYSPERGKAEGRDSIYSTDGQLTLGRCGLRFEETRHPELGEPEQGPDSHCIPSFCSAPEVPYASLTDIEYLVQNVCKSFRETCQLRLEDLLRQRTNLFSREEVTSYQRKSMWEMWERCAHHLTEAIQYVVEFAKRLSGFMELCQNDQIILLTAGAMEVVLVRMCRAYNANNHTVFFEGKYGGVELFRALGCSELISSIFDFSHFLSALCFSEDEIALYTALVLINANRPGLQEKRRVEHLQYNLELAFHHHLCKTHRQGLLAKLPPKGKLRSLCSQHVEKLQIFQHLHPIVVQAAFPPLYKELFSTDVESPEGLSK
#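 Read-out: Photinus luciferase luminescence; inhibitors lower reporter signal. Insect Schneider cells with Gal4-ROR gamma fusion under metallothionein promoter, UAS reporter; 700 uM final copper sulfate induction, 20 hr, ambient temperature.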
# uPA generation – qHTS for Inhibitors of Cell Surface uPA Generation | cell surface uPA generation assay, qHTS | 330,000 tested, 0.31% active | Potency, µM (titrated, usually from 38.3 µM), without a hit: top-dose activity change, negative = inhibition, actives largely listed as inhibitors; active = well fitted inhibition curve with a large enough effect; inconclusive = small, poorly fitted or top-dose-only effect; inactive = no such curve, though single readings can be large or run the other way; tested in mouse RAW 264.7 cells; note: potency is the fitted concentration of half-maximal effect; % is set by controls: 0 for no effect and ±100 for the full control effect; nearly all actives have a fitted effect of over 55% in size
# TRPV1 PAM – HTS Assay for Compounds that Act as Potentiators of the Vanilloid Receptor 1 | TRPV1-expressing cells, Fluo-8 calcium influx, capsaicin EC20 potentiation | Transient receptor potential cation channel subfamily V member 1 (Homo sapiens), Q8NER1 | potentiation, % at 8.33 µM | AID 540277, 2011 | 320,000 tested, 0.02% active; in the data active = potentiation above about 80%; inconclusive = between about 30% and that limit; note: 0% is about no effect
#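 TRPV1-expressing cells were cultured overnight at 35.5C and loaded with Fluo-8 calcium dye for 40 to 90 min at room temperature. After a 10 s baseline, compound was added and calcium influx was read kinetically for 3 min (ex 480/em 520 nm).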
# TRPV1 agonist – HTS Assay for Compounds that Act as Agonists of the Vanilloid Receptor 1; Transient receptor potential cation channel subfamily V member 1 (Homo sapiens), Q8NER1; activation, % at 8.33 µM; AID 540275, 2011; TRPV1-expressing cells, Fluo-8 calcium influx, agonist mode; 320,000 tested, 0.19% active; in the data active = activation above about 80%; inconclusive = between about 30% and that limit; note: 0% is about no effect
#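 Fluo-8 calcium influx in TRPV1-expressing cells, kinetic read (ex 480/em 520 nm). Compound added and read 3 min for agonist activity, followed by capsaicin at EC20 final and 2 min further read for enhancement.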
# Gal4-VP16 FLuc – VP16 counterscreen qHTS for inhibitors of ROR gamma transcriptional activity; Drosophila S2 Gal4-VP16 UAS-luciferase, luminescence, 20 h; Potency, µM (doses to about 53.6 µM), inactives show at the top dose activity, negative = inhibition, most hits filed as inhibitors; 310,000 tested, 3.5% active; AID 2546, 2010;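 note: Gal4-VP16 expression switched on by copper sulfate through the metallothionein promoter; potency is the fitted concentration of half-maximal effect; % is set by controls: 0 for no effect and ±100 for the full control effect; nearly all actives have a fitted effect of over 50% in size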
# Starred values were filed as active, the others as inactive; ? = inconclusive; . = not tested or not shown; ! = not active in a repeat; [ ] = remark or other dose. This is a sample that favours compounds with a hit; in the whole collection about 5.8% have one here. Unless noted, calls come from the whole dose curve; as a rule, active = well fitted curve in the direction sought with a large enough effect; inconclusive = small, poorly fitted or top-dose-only effect, or another doubt; inactive = no such curve, though single readings can be large; an effect the other way counts as inactive or inconclusive.
SMILES,RORg inh,uPA generation,TRPV1 PAM,TRPV1 agonist,Gal4-VP16 FLuc
Cc1ccnc(NCc2cccc3ccccc23)c1,16µM*,3%,-5,9,?
CCNc1nc(NCC)nc(N(C)/N=C/c2ccco2)n1,3.5µM*,-13%,5,-3,20µM*
CNC(=O)C1(C(F)(F)F)C/C(=C\Cc2ccccc2)CCCO1 (configuration not stated),39%,.,.,.,8%
COC(=O)C/C=C/[C@@H](C)[C@H](OC)c1c(Br)ccc2c1OCO2,8%,.,.,.,2%
O=C(CN1CCN(Cc2cccc3ccccc23)CC1)NCCc1ccccc1,40%,4%,6,-1,8%
N#CCN1CCC(c2cc(-c3ccco3)n[nH]2)CC1,-19%,-3%,6,-8,3%
Cc1ccc(CN(C)CC(=O)Nc2ccc3c(c2)CCC3)cc1,25%,0%,-14,?,-14%
Cc1csc(N/N=C/c2ccccc2F)n1,?,2%,-12,16,-79%
Fc1ccc(-[n+]2nc(Nc3ccccc3)sc2-c2c3ccccc3cc3ccccc23)cc1,10µM*,?,-17,-5,-18%
CCN(CC(=O)Nc1cc(C)nn1-c1nc(C)cc(C)n1)Cc1ccccc1,1.4µM*,-7%,30,0,6.3µM*
Cn1c(-c2sccc2OCc2ccccc2)n[nH]c1=S,29%,-6%,-3,2,-8%
COCCCN(C(=S)Nc1ccc(OC)cc1)C(C)c1ccncc1 (configuration not stated),-11%,0%,-1,0,-2%
Cc1cc(C)nc(-n2nc(C)c(Br)c2Nc2ccc(Br)cc2)n1,?,1%,8,-4,0.89µM*
COc1ccccc1-c1cn(-c2ccccc2)c(=S)[nH]1,2.8µM*,-3%,-14,0,5.6µM*
CCSc1nc2ccccc2n1C(=O)/C=C/c1ccc(OC)c(OC)c1,7.1µM*,7%,5,3,?
CNC(=O)c1cc(S(=O)(=O)Nc2ccc3c(c2)OCO3)ccc1C,0%,7%,9,-7,7%
COc1ccc(C2(C(=O)NCCCN3CCOCC3)CCOCC2)cc1,3.5µM*,-1%,4,-6,-5%
CCOC(=O)c1ccc(NC(=S)Nc2cccc(C)n2)cc1,0.89µM*,2%,-7,0,?
O=C(NNC(=O)c1cc(Cl)ccc1O)c1cccs1,13µM*,-5%,?,4,-8%
O=C(Nc1nc(-c2ccccc2Cl)cs1)c1cccnc1,18%,.,-9,20,5%
N#C/C(=C\c1ccc(O)c(O)c1)C(=O)NCCCc1ccccc1,22µM*!,3.5µM*,-13,19,11µM*
CCn1c(COc2ccc(Cl)cc2)nnc1SCc1nc2ccccc2[nH]1,11µM*,.,14,-1,?
O=C(NCCCn1ccnc1)C(=O)NCC1OCCCN1S(=O)(=O)c1ccccc1 (configuration not stated),-3%,-3%,-3,-1,-17%
CCOC(=O)[C@@H]1[C@H]2COc3ccc(Br)cc3[C@@H]2N2C(=O)N(c3ccc(F)cc3)C(=O)[C@@]12C,.,-7%,.,.,.
Cc1ccc(CC(=O)Nc2nnc(-c3ccc(F)cc3)o2)c(C)c1,2.5µM*,9%,-1,3,3.2µM*
SMILES,RORg inh,uPA generation,TRPV1 PAM,TRPV1 agonist,Gal4-VP16 FLuc
COc1cc(-c2oc3cc(O)cc(O)c3c(=O)c2O)ccc1O,3%,.,.,.,-13%
Cc1ccc(C(=O)c2c3ccc([N+](=O)[O-])cc3[n+]([O-])n2CCC(N)=O)cc1,0%,1.4µM*,17,5,1%
Cc1ccc(C(=O)Nc2ncc3c(Cl)cccc3n2)cc1,3.2µM*,-10%,-13,?,4µM*
CC1(C)CC(=O)C2=C(C1)N(Cc1ccccc1)C(=O)C2(NC(=O)C(C)(C)C)C(F)(F)F (configuration not stated),11µM*,4%,-3,5,2%
CC[n+]1ccc(/C=C/c2c[nH]c3ccccc23)cc1,15%,?,8,5,13µM*
CC1=Nc2cc(C(=O)N3CCCC3)ccc2Sc2c(C)ccc(C)c21,-4%,4µM*,-8,21,-12%
CCCc1cc(=O)[nH]c(SC/C=C/c2ccccc2)n1,.,4%,.,.,.
C/C(=C\c1ccccc1)C(=O)Nc1nccs1,6.3µM*,-5%,-9,19,?
S=c1[nH]nc(-c2ccncc2)n1/N=C/C=C/c1ccccc1,2.8µM*,7%,9,2,-5%
CN(C)CCNC(=O)/C(=C/c1ccc(-c2cccc(Cl)c2)o1)NC(=O)c1ccccc1,3.2µM*,4%,-1,2,?
Cc1cc(C)c2nc3sc(C(=O)N4CCOCC4)c(N)c3cc2c1,10µM*,-79%,-6,?,?
Cc1noc(C)c1C(=O)Nc1c(F)cc(F)cc1Br,0%,.,4,-4,-6%[0.365 µM]
CSc1nnc(C(C)(C)C)c(=O)n1/N=C/c1c(O)ccc2ccccc12,10µM*,-1%,7,3,?
CC1CN(C(=S)NC(=O)c2ccc([N+](=O)[O-])cc2)CC(C)O1 (configuration not stated),0.45µM*,3%,-18,-1,1.3µM*
Cc1cccc(-c2ocnc2C(=O)Nc2ccccc2C(=O)N2CCCC2)c1,10%,-5%,0,3,-10%
CN(C)Cc1nc2c(c(=O)[nH]1)C(C)(C)Cc1ccccc1-2,?,-3%,21,-16,?
Cc1csc(NC(=O)c2ccc(OCC3CCCO3)cc2)n1 (configuration not stated),3.5µM*,-10%,-1,17,?
N=c1c(-c2nc3ccccc3[nH]2)cc(C(=O)c2ccco2)nn1-c1ccccc1,2.8µM*,10%,-1,26,5µM*
O=C(O)c1cc(Cl)cc(Cl)c1,-2%,.,.,.,-2%
COc1ccc(-c2csc(NC(C)=O)n2)cc1OC,51%,-4%,1,-5,19%
CCOC(=O)c1cc(C#N)c(NCc2ccccc2)nc1C,-26%,5%,-8,11,-1%
O=C(N/N=C/C=C/c1ccccc1)c1ccccn1,-36%,-4%,-3,97*,-17%
O=C(NC(=S)Nc1cccc2ncccc12)c1ccco1,?,21%,-12,0,-1%
CCCCCCC1=Cc2cc(OC)c(OC)cc2C(C2(C(=O)OCC)CCCC2=O)O1 (configuration not stated),18%[10 µM],.,.,.,9%[10 µM]
Cc1ccc(C(C[N+](=O)[O-])n2nc(C)cc2C)cc1 (configuration not stated),-22%,6%,11,6,2%
N[C@H]1C(O)O[C@H](CO)[C@@H](O)[C@@H]1O (some centres not stated),.,2%,10,-3,.
CSCC[C@H](NC(=O)[C@H](CO)NC(=O)[C@H](Cc1ccc(O)cc1)NC(=O)[C@@H](N)CO)C(=O)N[C@@H](CCC(=O)O)C(=O)N[C@@H](Cc1cnc[nH]1)C(=O)N[C@@H](Cc1ccccc1)C(=O)N[C@@H](CCCNC(=N)N)C(=O)N[C@@H](Cc1c[nH]c2ccccc12)C(=O)NCC(=O)N[C@@H](CCCCN)C(=O)N1CCC[C@H]1C(=O)N[C@H](C(=O)NCC(=O)N[C@@H](CCCCN)C(=O)N[C@@H](CCCCN)C(=O)N[C@@H](CCCNC(=N)N)C(=O)N[C@@H](CCCNC(=N)N)C(=O)N1CCC[C@H]1C(=O)N[C@H](C(=O)N[C@@H](CCCCN)C(=O)N[C@H](C(=O)N[C@@H](Cc1ccc(O)cc1)C(=O)N1CCC[C@H]1C(=O)O)C(C)C)C(C)C)C(C)C,10%,.,.,.,7%

# Source: PubChem (National Center for Advancing Translational Sciences (NCATS))
